# Laboratory results taken from PubChem BioAssay (NCATS).
# Records with an inconclusive call do not appear. The source made the active and inactive calls. The call rests on the fitted dose curve; in most records, active means well fitted cell-killing curve with a large enough effect; inconclusive means small, poorly fitted or top-dose-only effect, or effect the other way; inactive means no such curve, though single readings can be large or run the other way.
# Experiment: Quantitative High-Throughput drug screen in 47 multiple myeloma cell lines against the NCATS MIPE library collection: KMS27_JCRB cell viability assay (AID 1918970); further: nearly all actives have a fitted effect of over 30% in size;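 on viability (% of DMSO): 100% = DMSO-only wells and 0% = media-only wells without cells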
# Conditions: KMS27 myeloma cells, CellTiter-Glo ATP viability, 48 h; viability (% of DMSO): at 45.8 µM (top of the series)
# Method in brief: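 Luminescent ATP read-out (CellTiter-Glo, 5 min at room temperature) after 48 h compound exposure of 500 KMS27_JCRB cells per well; DMSO wells define full viability and media-only wells zero.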
# Potency means the concentration at half of the fitted maximal effect.
SMILES,viability (% of DMSO),Potency
CC1CCN(c2cc(N3CCN(C)CC3)ccc2NC(=O)c2cc(C#N)c[nH]2)CC1,136% (inactive),–
CC[C@H](CC#N)OC(=O)N[C@@H](C)c1cccc(NC(=O)Nc2ccc(-c3cnco3)c(OC)c2)c1,–,14.8 µM (active)
COc1cc([C@H]2Oc3cc([C@H]4Oc5cc(O)cc(O)c5C(=O)[C@H]4O)ccc3O[C@H]2CO)ccc1O,118% (inactive),–
CCN1C[C@H](C)n2c(c(O)c3c(=O)n(Cc4ccc(F)c(Cl)c4)nc(C(=O)NC)c32)C1=O,118% (inactive),–
CCCCCOC(=O)Nc1nc(=O)n([C@@H]2O[C@H](C)[C@@H](O)C2O)cc1F (some centres not stated),95.1% (inactive),–
NC[C@H]1O[C@H](O[C@@H]2[C@@H](O)[C@@H](O[C@H]3O[C@H](CO)[C@@H](O)[C@H](N)[C@@H]3O)[C@H](N)C[C@@H]2N)[C@H](O)[C@@H](O)[C@H]1O,110% (inactive),–
CN1[C@H]2CC[C@H]1CC(OC(=O)c1c[nH]c3ccccc13)C2 (some centres not stated),107% (inactive),–
COc1cc(F)c(C(C)C)cc1-c1ccc(C(F)(F)F)cc1CN1C(=O)O[C@H](c2cc(C(F)(F)F)cc(C(F)(F)F)c2)[C@@H]1C,105% (inactive),–
O=C(CO)N1CCC(c2[nH]nc(-c3ccc(Cl)cc3)c2-c2ccncn2)CC1,115% (inactive),–
CN1CCN(c2cccc(Nc3nc4c(-c5ccc(S(C)(=O)=O)cc5)cccn4n3)c2)CC1,–,1.32 µM (active)
COc1ccc(-c2oc3c(CC=C(C)C)c(O)cc(O)c3c(=O)c2O)cc1,144% (inactive),–
CCCCCCCCCCCCCC(=O)N[C@H](CO)[C@H](O)c1ccc([N+](=O)[O-])cc1,–,14.8 µM (active)
